MITF inh: MITF inhibition; TRPM1 promoter luciferase, luminescence, 24 h; inhibition, % (test concentration not listed); 37,000 compounds, 0.28% hits; AID 2240; in the data active = inhibition above about 85%;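 also: human melanocyte line stably carrying TRPM1 promoter luciferase reporter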
Shh pathway inh: Sonic Hedgehog pathway inhibition. Shh-LIGHT2 Gli-luciferase reporter, 30 h. inhibition, % (no concentration beside the values). 22,000 compounds, 2.1% hits. AID 2313;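 active = mean inhibition across valid replicates above about 65%, limit read from the data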;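 also: pathway switched on by Shh-conditioned medium diluted 1 in 25 in low serum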
NOMO-1 viab: STK33 inhibitor candidate reducing NOMO-1 cell viability. AID 2330. 37,000 compounds, 7.5% hits. NOMO-1 AML viability, CellTiter-Glo luminescence, 72 h. inhibition, % (test concentration not listed); in the data active = inhibition above about 80%
The depositor's hits bear a star. Sampled rows, rich in hits. Any-hit rate of the full collection: about 8.1%.

CNC(=O)CCC(=O)Nc1ccc(C(=O)OC)cc1 was read as MITF inh -0.1 and NOMO-1 viab 14.6.
O=C(Cn1cnc2scc(-c3cccc([N+](=O)[O-])c3)c2c1=O)Nc1ccc(Cl)cc1 was read as MITF inh 52.3 and NOMO-1 viab 15.9.
`CC(C)(O)CCC(=O)C(C)(O)C1C(O)CC2(C)C3CC=C4C(CC(O)C(OC5OC(CO)C(O)C(O)C5O)C4(C)C)C3(C)C(=O)CC12C` (stereo not given) gave MITF inh -2.9, Shh pathway inh -22.3 and NOMO-1 viab 8.2.
Cc1ccc(S(=O)(=O)/C=C/C#N)cc1 was read as MITF inh 88.9*, Shh pathway inh 98.1* and NOMO-1 viab 141.8*.
COc1ccc(Cl)cc1N(CC(=O)Nc1ccc(F)c(F)c1)S(C)(=O)=O was read as MITF inh 2.1 and NOMO-1 viab 8.0.
Screening CS(=O)(=O)N(CC(=O)Nc1ccccc1C(=O)O)c1ccc(F)cc1 returned MITF inh -13.7 and NOMO-1 viab 9.2.
Screening O=C(NCCNc1ccc(C(F)(F)F)cc1[N+](=O)[O-])c1cccc(Br)c1 returned MITF inh -25.2 and NOMO-1 viab 10.4.
For COc1ccc(-n2nc3cc(C)c(NC(=S)NC(=O)COc4cccc(C)c4)cc3n2)cc1Cl the results were MITF inh 7.9 and NOMO-1 viab 47.5.
`COC(=O)C1=C(NC(=O)c2ccc(S(=O)(=O)N3CCOCC3)cc2)CCS1` gave MITF inh 13.3, Shh pathway inh 18.8 and NOMO-1 viab 30.9.
Nc1cccc(-c2cc3c(Oc4cccc(O)c4)ncnc3[nH]2)c1 was read as MITF inh -62.6, Shh pathway inh -7.7 and NOMO-1 viab 91.0*.
`C[C@H]1CN([C@@H](C)CO)C(=O)c2cc(NC(=O)Nc3ccc(C(F)(F)F)cc3)ccc2O[C@H]1CN(C)Cc1ccc2c(c1)OCO2` gave MITF inh -5.2 and NOMO-1 viab 106.1*.
For Cc1ccc2c(=O)c(C(=O)c3ccccc3)coc2c1 the results were MITF inh -18.1 and NOMO-1 viab 130.3*.
Screening COc1ccc(NC(=O)c2cc(-c3ccccn3)nc3c(C)cc(C)cc23)c([N+](=O)[O-])c1 returned MITF inh 86.8* and NOMO-1 viab 68.3.
`CCn1c(SCC(=O)Nc2cccc(Cl)c2C)nnc1-c1ccc(Br)cc1` gave MITF inh -8.0 and NOMO-1 viab 18.7.
Screening Cc1ccc(S(=O)(=O)Nc2ccc3c(c2)CC(=O)N([C@@H](C)CO)C[C@@H](C)[C@@H](CN(C)Cc2ccc(Cl)c(Cl)c2)O3)cc1 returned MITF inh 22.8, Shh pathway inh -8.3 and NOMO-1 viab 83.4*.
Screening C[C@H](CO)N1C[C@H](C)[C@H](CN(C)Cc2ccc(C(=O)Nc3ccccc3N)cc2)Oc2c(NS(C)(=O)=O)cccc2C1=O returned MITF inh 3.3 and NOMO-1 viab 52.2.
`NCCCN(Cc1ccco1)C1CCCC1` gave MITF inh -9.6 and NOMO-1 viab 106.1*.
COc1ccc(S(=O)(=O)N(C)C[C@H]2Oc3c(NC(=O)CCCCCC(=O)Nc4ccccc4N)cccc3C(=O)N([C@H](C)CO)C[C@@H]2C)cc1 was read as MITF inh -10.9 and NOMO-1 viab 44.8.
For C[C@H](CO)N1C[C@H](C)[C@H](CN(C)Cc2ccc(Oc3ccccc3)cc2)Oc2ccc(NC(=O)Nc3cccc4ccccc34)cc2C1=O the results were MITF inh 18.7 and NOMO-1 viab 113.2*.
`COc1ccc(OC)c(S(=O)(=O)N(C)CC(=O)N2CCOCC2)c1` gave MITF inh -11.3 and NOMO-1 viab -16.2.
Screening C[C@H](CO)N1C[C@H](C)[C@@H](CN(C)Cc2ccc(C(=O)O)cc2)Oc2c(NC(=O)Nc3cccc4ccccc34)cccc2C1=O returned MITF inh 14.8, Shh pathway inh -21.2 and NOMO-1 viab 11.4.
For O=S(=O)(Nc1cccnc1)c1cccc(S(=O)(=O)c2ccc(Cl)c(Cl)c2)c1 the results were MITF inh 0.7 and NOMO-1 viab -18.6.

High-throughput results deposited in PubChem BioAssay by Broad Institute.
